As a reminder, the inhibition is the relative decrease from the control value, in per cent.

Screen size: about 190,000 compounds; about 810 (0.43%) were called active. Rule as the data show it: active = inhibition above about 50%; inactive = the rest. The list comes from a sample in which actives are over-represented; it also holds similar structures and randomly drawn compounds.

These results are taken from PubChem BioAssay AID1209 (Sanford-Burnham Center for Chemical Genomics, 2008).

In the assay the target is Mannose-6-phosphate isomerase (Homo sapiens) (UniProt P34949). Nature of the assay: inhibitors of human PMI, primary screen, biochemical, fluorescence intensity, coupled assay (AID 1209).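 Also: plate controls were DMSO vehicle for no effect and wells lacking substrate for full effect.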 To be noted: purified PMI enzyme, at 20 µM, active compounds read high.
Chain of Mannose-6-phosphate isomerase (Homo sapiens) (P34949 whole entry, looked up): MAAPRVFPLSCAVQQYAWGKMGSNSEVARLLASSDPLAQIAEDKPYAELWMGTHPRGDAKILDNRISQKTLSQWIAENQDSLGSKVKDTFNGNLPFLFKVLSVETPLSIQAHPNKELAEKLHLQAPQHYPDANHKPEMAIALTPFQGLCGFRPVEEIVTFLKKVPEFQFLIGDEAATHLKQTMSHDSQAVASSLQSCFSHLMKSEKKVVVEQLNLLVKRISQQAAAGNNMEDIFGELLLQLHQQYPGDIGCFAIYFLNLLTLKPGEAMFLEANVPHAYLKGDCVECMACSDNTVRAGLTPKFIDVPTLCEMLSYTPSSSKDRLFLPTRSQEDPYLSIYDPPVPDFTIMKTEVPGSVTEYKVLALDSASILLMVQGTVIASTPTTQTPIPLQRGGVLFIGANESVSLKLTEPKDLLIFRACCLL
For `CN(CCO)c1cc(N2CCC3(CC2)OCCO3)c2nonc2c1[N+](=O)[O-]`, the inhibition was 6% (inactive).
For `CSc1ccccc1NC(=O)c1cc(-c2cccnc2)nc2ccc(Br)cc12`, the inhibition was -3% (inactive).
Regarding `O=C(COc1ccc(Cl)cc1)NCC(=O)N/N=C/c1cccs1`, the inhibition is 2.8% (inactive).
In the case of `Cc1ccc(S(=O)(=O)/N=C2/C=C(Sc3ncn[nH]3)C(=O)c3ccccc32)c(C)c1`, the inhibition is 101% (active).
Consider `CCOC(=O)C1=C(Cc2ccc(OC)cc2)C(=O)c2ccccc2C1=O`, for which the inhibition was 22.9% (inactive).
To `Cc1cc(=O)n2[nH]c(-c3ccc(F)cc3)nc2n1` belongs 7.6% (inactive); to `O=S(=O)(NCCSCc1c(Cl)cccc1Cl)c1ccc2c(c1)OCCO2`, 2.4% (inactive); to `O=C(O)CCN=Cc1c(O)c2ccccc2oc1=O`, 7.6% (inactive).
With `O=S(=O)(c1cccs1)N1CCN(c2ccccn2)CC1`, the inhibition is 5.9% (inactive).
With `O=C1c2ccccc2C(=O)c2c1oc(C(F)(F)F)c2C(=O)c1ccccc1`, the inhibition is -31.5% (inactive).
For the compound `Cc1cc(C(=O)c2cnc(/N=C/N(C)C)s2)c(F)cc1Cl`, the inhibition was 93.5% (active).
As for `Cn1c(=O)c2c(nc(CN3CCOCC3)n2CCCO)n(C)c1=O`, the inhibition was -8.2% (inactive).
Under `O=S(=O)(NC1=NCCC1)c1cccc(NC(=S)NCCc2ccccc2)c1` stands 2.3% (inactive); under `COC(=O)c1cccc(NS(=O)(=O)c2ccc(NC(C)=O)cc2)c1C`, -4.2% (inactive).
In the case of `COc1ccc2ccccc2c1C1CC(=O)N2CN(C3CCCCC3)CSC2=C1C#N` (stereo unspecified), the inhibition is 25.9% (inactive).
On to `CCOc1cc(/C=C2/C(=O)N(c3ccccc3)N=C2C)ccc1OC(=O)c1ccco1`, for which the inhibition was 37.5% (inactive).
For `COc1ccc(C2CC2/C(C)=N/OC(=O)c2cccs2)cc1` (stereo unspecified), the inhibition is -5.4% (inactive).
As for `COc1ccc(Br)cc1-c1noc(-c2ccccc2)n1`, the inhibition is 11.5% (inactive).
To `O=C1CCc2cc(S(=O)(=O)N3CCN(c4ccccc4F)CC3)ccc2N1` belongs 6% (inactive).
On to `Cc1cccc(-n2nnnc2SCC(=O)c2cc(C)n(Cc3ccco3)c2C)c1`, for which the inhibition was -2.6% (inactive).
For the compound `CCN(CC)c1ccc(C=Nc2ccc(C)cc2C)c(O)c1`, the inhibition was -0.7% (inactive).
`COc1cccc(N2C(=O)/C(=C\c3cccs3)NC2=S)c1`: the inhibition is -20.3% (inactive).
`CCc1cc(C(=O)Cc2cnn(-c3ccccc3)c2)c(O)cc1O`: the inhibition is 11.4% (inactive).
Take `CN1CCN(Cc2cc(COCc3ccccc3)c3cccnc3c2O)CC1`: the inhibition was 43.5% (inactive).
Take `COc1ccc(S(=O)(=O)Nc2ccc(O)c(Sc3ncn[nH]3)c2)cc1`: the inhibition was 10.6% (inactive).
As to `CCN(CCC(=O)Nc1cc(OC)cc(OC)c1)Cc1ccccc1`, the inhibition is 6.5% (inactive).
For the compound `Cc1ccc(NC(=S)Nc2cccc3cnccc23)c(C)c1`, the inhibition was 37.8% (inactive).
Under `COc1cccc(Nc2nc(CC(C)=O)ns2)c1` stands -2% (inactive).
Under `Cc1cc2nn(-c3cccc4ccccc34)nc2cc1N` stands 77.5% (active).
As to `C#CCOCCOCCOCCNc1nc(N2CCOCC2)nc(N2CCN(C(=O)[C@H](C)n3cc(CCCN=C(N)N)nn3)CC2)n1`, the inhibition is -9.8% (inactive).
With `CSc1cccc(NC(=S)N2CCC(N(C)C3CCCCC3C)CC2)c1` (stereo unspecified), the inhibition is -2.7% (inactive).
Regarding `CC(Sc1nncn1C)C(=O)Nc1nnc(-c2ccccc2)s1` (stereo unspecified), the inhibition is 8.5% (inactive).
Take `CCOC(=O)c1cnc2c(ccc3ccccc32)c1NCCO`: the inhibition was 103% (active).
As for `COC(=O)c1cc(-c2ccccc2)n[nH]1`, the inhibition was 7.7% (inactive).
In the case of `CCN1C(=O)CSc2ccc(C(=O)OC)cc21`, the inhibition was -2.3% (inactive).
Consider `COc1ccc(OC)c2c(C)cc(NCCN3CCOCC3)nc12`, for which the inhibition is 11.7% (inactive).
To `O=C(Nc1ccccc1Cl)N1CCN(C/C=C/c2ccccc2)CC1` belongs -2% (inactive); to `CC(=O)c1ccc2c3c(cccc13)C(=O)N(c1c(C)nn(C)c1C)C2=O`, 74.2% (active); to `CCOC(=O)C1=C(C)Nc2ccccc2N=C1NC(=O)Cc1ccc(OC)cc1`, 1.1% (inactive).
`Nc1cc2nc[nH]c2cc1N`: the inhibition is 68.3% (active).
For `COc1ccccc1N1CCN(C(=O)C2CCN(S(=O)(=O)N3CCOCC3)CC2)CC1`, the inhibition is -6.6% (inactive).
Turning to `COc1ccc2nc(NNC(=O)C3COc4ccccc4O3)sc2c1` (stereo unspecified), the inhibition is -43.9% (inactive).
Consider `O=[N+]([O-])c1c(NCCO)cc(N2CCN(Cc3ccc4c(c3)OCO4)CC2)c2nonc12`, for which the inhibition was 55.4% (active).
For `CCOC(=O)C1=C(C)NC2(O)c3ccccc3C(=O)C12O` (stereo unspecified), the inhibition is 12.1% (inactive).
Turning to `Cc1cc(C)nc(SCC(=O)c2ccc([N+](=O)[O-])cc2)n1`, the inhibition was -11.2% (inactive).
As for `O=c1c(-c2ccccc2)c(O)nc2ccccn12`, the inhibition was 4.9% (inactive).
To `O=C(NC1CC1)C1CCN(c2ncnc3c2sc2cccc(F)c23)CC1` belongs 7.9% (inactive); to `CCC(=O)NC(=S)Nc1ccc(NC(=O)COc2ccc(Cl)c(C)c2)cc1`, 62.3% (active).
On to `Cc1nc2ccc(NC(=O)c3ccc(S(=O)(=O)N4CCOCC4)cc3)cc2s1`, for which the inhibition is 1.9% (inactive).
To `O=C(Cc1coc(-c2ccc(F)cc2)n1)N1CCOCC1` belongs 1% (inactive).
With `Cn1cccc1CC(=O)N/N=C/c1cccc2ccccc12`, the inhibition is 4.2% (inactive).
As to `CN1CCN(c2ccc(NC(=O)c3ccc(-c4ccc(Br)cc4)o3)cc2)CC1`, the inhibition is -0.8% (inactive).
With `CCOC(=O)c1c(NC(=O)CSc2nnnn2-c2ccc(OC)cc2)sc(C)c1C`, the inhibition was 60% (active).
Regarding `NS(=O)(=O)c1ccc(CNC(=S)NCc2ccc(Cl)cc2)cc1`, the inhibition was 6.3% (inactive).
Under `O=C(c1ccc(F)cc1)N1CCN2C(=O)c3ccccc3C12c1ccc(Cl)cc1` (stereo unspecified) stands 8.3% (inactive); under `COc1cc(/C=C2\CC/C(=C\c3cc(OC)c(O)c(OC)c3)C2=O)cc(OC)c1O`, 59.3% (active).
On to `C#CCOCCOCCOCCNc1nc(N2CCN(C(=O)[C@H]([C@@H](C)CC)n3cc(CCCN=C(N)N)nn3)CC2)nc(N2CCN(C(=O)[C@H](C)n3cc(CCCN=C(N)N)nn3)CC2)n1`, for which the inhibition is -22.8% (inactive).
As to `C=CCNC(=S)NNC(=O)c1ccc(=O)n(Cc2ccccc2)c1`, the inhibition is -1.4% (inactive).
In the case of `CN(C)c1ccc(C(=O)OCc2ccccc2)cc1`, the inhibition was 16% (inactive).
With `Cc1nc2sc(C(c3cccs3)N3CCN(c4ccccc4)CC3)c(O)n2n1` (stereo unspecified), the inhibition was 4.2% (inactive).
Take `Cc1cc(C(=O)NNC(=S)Nc2ccccc2C)cs1`: the inhibition is 70.7% (active).
For `CC1(C)CC2(CC(c3ccccc3)Oc3cc(O)ccc32)NC(=O)N1` (stereo unspecified), the inhibition was 2.6% (inactive).
To `O=c1[nH]c2ccccc2n2c(-c3ccncc3)nnc12` belongs 1.8% (inactive).
As to `O=C(CCn1c(=O)sc2ccccc21)NCCC1=CCCCC1`, the inhibition is 3.6% (inactive).
Consider `O=C(COC(=O)c1cccnc1Cl)Nc1ccccc1OC(F)F`, for which the inhibition was -0.4% (inactive).
With `S=C(Nc1cccnc1)Nc1cccc2cnccc12`, the inhibition is 47.5% (inactive).
